The text below walks through data of publication PMC12136788.

Positions count from the first letter of the chain named. The full ranking holds about 5,800 sequences; the median of “enrichment r” is about 0.68, and the highest 2% start at about 11. The sample as a whole holds a higher share of the highest values than the screen did.

Sequences and labels used below:
T1: UNK ZnF1-6 (called full-length) (human, UniProt Q9C0B0 30-357)
T1 sequence: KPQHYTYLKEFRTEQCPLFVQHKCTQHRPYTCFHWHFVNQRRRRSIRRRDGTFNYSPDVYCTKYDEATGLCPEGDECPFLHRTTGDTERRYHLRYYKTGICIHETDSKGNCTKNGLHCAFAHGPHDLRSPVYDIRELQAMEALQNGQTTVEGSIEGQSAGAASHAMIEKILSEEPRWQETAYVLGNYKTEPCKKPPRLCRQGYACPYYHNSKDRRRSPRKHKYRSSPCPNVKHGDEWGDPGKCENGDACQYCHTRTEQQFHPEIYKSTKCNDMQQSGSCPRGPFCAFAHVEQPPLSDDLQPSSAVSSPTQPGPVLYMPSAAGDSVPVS

B1: chr10:75150949:75151073:+|CDS|ENSG00000156671|unk|FALSE|unique (ssRNA)
RNA: GGGAGUUCUACAGUCCGACGAUCUGUUCGAAGAUUGGACCCAGAAUACUGGAAGACUAUACUGAGUUGUAUAUAUGUUUUUAUAGUAUUUGGAUUUACAUCUUUCAUUAUGGUUAUAGUCCAUGAGCGAGUGCCUGACAUGCACAACAGAGGAUUGAGCAUCA
B2: ENSG00000107863:be:win_4151|CDS|ENSG00000107863|bound_else_gene|NA|bound_elsewhere_windowed (ssRNA)
RNA: GGGAGUUCUACAGUCCGACGAUCAUUCAGCUACUAGUGACUCAACAAAAUCUAAGGGUUCUUGGGGAUCUGGAAAGGAUCAGUAUAGCAGGGAACUGCUUGUGUCCUCCAUCUUUGCAGCUGCUAGUCGCAAGAGGAAGAAGCCAACAGAGGAUUGAGCAUCA
B3: chr2:224001733:224001845:-|CDS|ENSG00000135919|unk|total|mutant (ssRNA)
RNA: GGGAGUUCUACAGUCCGACGAUCGGCCUCUGUGACGCUGCCUUCCAUCUGCUCCCACUUCAAUCCUCUGUCUCUCGAGGAACCCGGCUCCAACACGGGGAUCCAGGUUUUCAAUCAGAUUGUGAAGUCGAGGCCUCAUGACAACAACAGAGGAUUGAGCAUCA
B4: chr12:122341087:122341188:-|CDS|ENSG00000130779|unk|FALSE|bound_elsewhere (ssRNA)
RNA: GGGAGUUCUACAGUCCGACGAUCAGAAUUUGCUGAACUAAAAACACAAAUAGAGAAAAUGAGACUAGAUUACCAACACGAAAUAGAAAAUUUGCAGAAUCAACAAGACUCUGAACGGGCUGCCCAUGCUAAAGAGAUGGAAGCCAACAGAGGAUUGAGCAUCA
B5: chr3:68976711:68977116:-|CDS|ENSG00000163378|control|control|control (ssRNA)
RNA: GGGAGUUCUACAGUCCGACGAUCCUUUUUAGGAAUACCAAAGUUUUCAACUUUUUCAGCUUUAGAAUUUGUAAAUAUUUUUGUAGAAUAUCAUAUGACUGUAAUUCCAGAGUGUUCCAACUUGUUUAUGAUAUAUUUGGGUAACAACAGAGGAUUGAGCAUCA
B6: ENSG00000070961:be:win_5751|3pUTR|ENSG00000070961|bound_else_gene|NA|bound_elsewhere_windowed (ssRNA)
RNA: GGGAGUUCUACAGUCCGACGAUCCUAAAAAUUGACCCUAUCAACUGGAGAGCCCACAAGGCAUAGGGAAUAGAGAAAAGGGAAAUGUUUUCAGUUUUCUUUUUUAUUUUGGUUAUGCUUAAAUAUGAAUGUAAUUACCAAAAGCAACAGAGGAUUGAGCAUCA
B7: chr13:52036708:52036809:-|3pUTR|ENSG00000197168|unk|FALSE|unique (ssRNA)
RNA: GGGAGUUCUACAGUCCGACGAUCGUAGAACUUUUGAAUAUAGCCAUUAAUAUUUUUACUUUAAAGUUUCUAUUAAGAAAUCUUAGGCCGGGCAGUCUCAUCACUUUGGGAGGCCAAGGCAGGCAGAUCAUGAGGUCAGGAGUUCAACAGAGGAUUGAGCAUCA
B8: chr20:13714314:13714426:-|3pUTR|ENSG00000089048|unk|FALSE|unique (ssRNA)
RNA: GGGAGUUCUACAGUCCGACGAUCUUUUUCUAGCCAUAAAGGAUGGAAGUCAAGAACUUUUUGUUGUUUAGUCAUGUUAAGUAUAGUUUAUGAAAUUAACUUGUAAAUAAAAGUGUAAAAUAUUUUCAUUAUUUUGUAUAGCACCAACAGAGGAUUGAGCAUCA
B9: chr10:62806226:62806343:+|3pUTR|ENSG00000181915|unk|FALSE|unique (ssRNA)
RNA: GGGAGUUCUACAGUCCGACGAUCCUACCCCUUAGUUAAAUAGGGUUUAUUUUCCACUCAUGCCCUUAUGCCUUUUUUUCUUAUAGUUUUUUAACUUAUUGACUGUGCAUGACCCAGUGGUUUGAAUUGUUUUUAGUUCAAGUCCAACAGAGGAUUGAGCAUCA
B10: chr6:152987361:152990084:-|three_prime_utr|ENSG00000112031|control|control|control (ssRNA)
RNA: GGGAGUUCUACAGUCCGACGAUCAGAUUAUCUACUGGAUGAACUUGUACAGUCAUUGAAGGAAUACGCCGAUUAUGAAUCUUUAGUAGAAAUUAUUUCCCAAAAAGUUUAAGUUGAUUUGUUAUUUAUAGACUUUCGUAGCUUCAACAGAGGAUUGAGCAUCA
B11: chr10:11920118:11920232:-|3pUTR|ENSG00000151461|unk|FALSE|unique (ssRNA)
RNA: GGGAGUUCUACAGUCCGACGAUCGUAGUAUAUUUAGUCGGAGAGCACAUCUGUAUGCGACAACUUGAUUACAUCUUUUUUUCUAGCUAUUUUGCAUUUUUUCUUUUACCAUGUUUCAGUUUCUGCAUGUAGAUUUAAAUAAAACAACAGAGGAUUGAGCAUCA
B12: chr8:58582127:58582250:+|3pUTR|ENSG00000137575|unk|FALSE|bound_elsewhere (ssRNA)
RNA: GGGAGUUCUACAGUCCGACGAUCUUCAUAUUACUUUAGUUCUAUAGCAUACUUGCAUCUUUAACAUGCUAUCAUAGUACAUUUAGAAUGAUUGCCUUUGAUUUUUUUUUUAAAUUCUGUGUGUGUGUGUGUAAAAUGCCAAUUCAACAGAGGAUUGAGCAUCA
B13: chr21:14371318:14371404:-|3pUTR|ENSG00000155304|msi1_unk|FALSE|overlapping (ssRNA)
RNA: GGGAGUUCUACAGUCCGACGAUCUAUGAAUAACAAUCUGAAGUCUUUUCAUAAAAAAAAUUAAUAAACUUUAGUUGUACAUUUAGCCAGUGUUAUUUGAAGUAUGUAACUUUUAAAAUAUUAAGUGUCUUGUAUGAUUAGAAUCAACAGAGGAUUGAGCAUCA
B14: chr7:107202531:107202632:-|3pUTR|ENSG00000164597|msi1|total|mutant (ssRNA)
RNA: GGGAGUUCUACAGUCCGACGAUCUAUUCUGAGAACUCAUAAAUAAAAUUCAGCCAAGAUUAAUCAAUCAAUCAAUCAAUCAGCCGACGUCAGAGAUAAGCAACUUUUUUUUCCAUUUAUUUGAAAUAAUAUACAAGAAUACCGCAACAGAGGAUUGAGCAUCA
B15: chr12:39553730:39553837:-|3pUTR|ENSG00000173208|unk|FALSE|unique (ssRNA)
RNA: GGGAGUUCUACAGUCCGACGAUCGAAGUAUGUUAAGCUAAGCACAGAGAAAAAAAGGCAGCAAGACAUGUUUUAUAAGAUUUUAGCAUUAAGGAAGUAUAUGAUCUGACUUUUCAGAAGAAAAUAAACAAAUGCAUUAUGUAACAACAGAGGAUUGAGCAUCA
B16: chr13:52036708:52036809:-|3pUTR|ENSG00000197168|unk|total|mutant (ssRNA)
RNA: B7 RNA with U25C, A26C, U40C, A41C, U83C, A84C

This assay concerns the target T1, UNK ZnF1-6 (called full-length). The assay can be described thus: nsRBNS (natural sequence RNA bind-n-seq); RBNS binding buffer (assumed for nsRBNS): 25 mM Tris pH 7.5, 150 mM KCl, 3 mM MgCl2, 0.01% Triton X-100, 500 ug/ml BSA, 20 U/ml SUPERase-In, 4 C; UNK is unkempt and MSI1 is Musashi-1; names of the RNAs are library labels; protein concentration not given here; high values mean tight binding.
Take B1: the binding signal is 0.389 enrichment R.

In the case of B2, the binding signal stood at 0.489 enrichment R.

The molecule B3 registered a binding signal of 0.666 enrichment R.

The molecule B4 yielded a binding signal of 8.87 enrichment R.

In turn, B5 came in with a binding signal of 9.89 enrichment R.

As for B6, the binding signal stood at 0.412 enrichment R.

B7 came in with a binding signal of 21 enrichment R.

With B8, the binding signal was determined as 62.3 enrichment R.

In turn, B9 had a binding signal of 15.8 enrichment R.

B10 displayed a binding signal of 1.84 enrichment R.

With B11, the binding signal was determined as 21.9 enrichment R.

In the case of B12, the binding signal was found to be 5 enrichment R.

As to B13, the binding signal came to 1.48 enrichment R.

Molecule B14 showed a binding signal of 1.94 enrichment R.

B15 gave a binding signal of 0.997 enrichment R.

In turn, B16 showed a binding signal of 2.85 enrichment R.
